Outcome data for 40 compounds are collected here from PubChem BioAssay (Tox21).

Results filed as inconclusive are left out. Activity calls are given as the source filed them. Calls come from the whole dose curve; as a rule, active = well fitted activation curve with a large enough effect in the signal ratio in the repeat runs (not every such curve was filed as active); inconclusive = weak or mixed curves, or effect the other way; inactive = flat fitted curve, though single readings scatter; the % refers to the signal ratio.

A short description of the assay: qHTS assay to identify small molecule agonists of the endoplasmic reticulum stress response signaling pathway (AID 1159516). Conditions: ESRE-bla HeLa, ER stress beta-lactamase reporter, 5 h; series mostly up to 61 µM. An excerpt: National Center for Advancing Translational Sciences [NCATS]
NIH Chemical Genomics Center [NCGC]
U.S. Environmental Protection Agency [EPA]
National Institutes of Environmental Health Sciences [NIEHS]
National Toxicology Program [NTP]
U.S. Food and Drug Administration [FDA]
Endoplasmic Reticulum (ER) plays an important role in cellular signaling, protein folding/maturation, stress response, lipid biosynthesis, calcium storage and release etc. Under stress conditions, proteins in ER misfold or unfold, and leading to the expression of ER stress responsive genes. ER stress has been associated with a variety of pathophysiological conditions such as cancer, inflammation, neurodegenerative diseases, diabetes, ischemic heart disease etc. To identify the compounds that induce ER stress response, an ER stress reporter cell line, CellSensor ESRE-bla HeLa (Life Technologies, Carlsbad, CA) containing a beta-lactamase reporter gene under control of the Endoplasmic reticulum Stress Response Element (ESRE) was used to screen Tox21 10K compound library.
Tox21 Assay Protocol Summary:
ESRE-bla HeLa cells were dispensed at 1,500 cells/6 uL of assay medium per well into black wall/clear-bottom 1536-well plates using a Multidrop Combi (ThermoFisher Scientific, Waltham, MA) dispenser. After the assay plates were incubated at 37 C and 5% CO2 for an overnight, 23 nL of compounds dissolved in DMSO, positive controls or DMSO only was transferred to the assay plate by a Pintool station (Kalypsys, San Diego, CA). The assay plates were incubated at 37 C and 5% CO2 for 5 hr. One uL of LiveBLAzer B/G FRET substrate (Life Technologies) was added using a Flying Reagent Dispenser (Aurora Discovery, San Diego, CA) and the plates were incubated at room temperature for 2 hr. Fluorescence intensity (405 nm excitation, 460 nm and 530 nm emissions) was measured using an Envision plate reader (PerkinElmer, Shelton, CT).
Background: qHTS replaces the single test concentration by a dilution series.
On to `CC(=O)OC[C@H]1O[C@@H](OC(C)=O)[C@H](OC(C)=O)[C@@H]1OC(C)=O`, for which the compound was classed as inactive. Under `Cc1cccc(Nc2ccncc2S(=O)(=O)NC(=O)NC(C)C)c1` stands “inactive”. With `CN[C@@H]1[C@H](O)[C@H](NC)[C@H]2O[C@@]3(O)C(=O)C[C@@H](C)O[C@H]3O[C@@H]2[C@H]1O` the entry was “inactive”; with `Cc1ccccc1OCC1CO1` (stereo not given), “inactive”. Regarding `COC(OC)C(C)c1ccccc1` (stereo not given), the outcome was inactive. Under `CCOC(=O)C(C)(C)C` stands “inactive”; under `CC(C)COC(=O)/C=C/c1ccccc1`, “inactive”. As for `CC1=NN(c2ccc(S(=O)(=O)O)cc2)C(=O)C1N=Nc1ccccc1` (stereo not given), the compound was called inactive. On to `Cc1cc(O)c2c(c1)C(=O)c1cccc(O)c1C2=O`, for which the call was inactive. `c1ccc(CNc2ncnc3nc[nH]c23)cc1`: the call was inactive. As to `CCCCCCCCCCCCCCCCCCN(C)C`, the call was inactive. With `O=C(O)c1c(Cl)ccc(Cl)c1Cl` the entry was “inactive”.

`COc1ccc(OC)c(NC(=O)CC(C)=O)c1`: the result was inactive.

For the compound `CCN1CN(CC)CN(CC)C1`, the outcome was inactive.

Turning to `CC(=O)OC(C)(C)Cc1ccccc1`, the outcome was inactive. Under `O=S(=O)(O)CCO` stands “inactive”; under `CC1=CC[C@H](CC=O)C1(C)C`, “inactive”; under `Cc1ccc(S(=O)(=O)NC(=O)NC2CCCCCCC2)cc1`, “inactive”. With `CC(Cl)COP(=O)(OCC(C)Cl)OCC(C)Cl` (stereo not given) the entry was “inactive”. In the case of `CCc1nccnc1C`, the outcome was inactive. Consider `COC(/C=C(\C)CCC=C(C)C)OC`, for which the call was inactive. Under `C=C(C)C(=O)OCCCCCCOC(=O)C(=C)C` stands “inactive”.

In the case of `CNC(=O)C(c1ccccc1)c1ccccc1`, the compound was classed as inactive. With `CCCCCCCCOC(C)=O` the entry was “inactive”; with `C=C[C@@H](C)CCC=C(C)C`, “inactive”. Under `C=CCOc1c(Br)cc(C(C)(C)c2cc(Br)c(OCC=C)c(Br)c2)cc1Br` stands “inactive”; under `CCCCCCCCCCCCCC(=O)OC`, “inactive”. Turning to `CCOC(=O)C(=O)c1csc(NC=O)n1`, the compound was called inactive. With `CCCC(C)CC` (stereo not given) the entry was “inactive”.

Take `NC(=O)C1(N2CCCCC2)CCN(CCCC(=O)c2ccc(F)cc2)CC1`: the result was inactive. With `O=C(/C=C/c1ccccc1)NCCO` the entry was “inactive”. With `CCCCCCCCCCC` the entry was “inactive”; with `O=C(c1ccc2c(c1)C(=O)OC2=O)c1ccc2c(c1)C(=O)OC2=O`, “inactive”; with `Cc1nc2n(c(=O)c1CCN1CCC(C(=O)c3ccc(F)cc3)CC1)CCS2`, “inactive”.

Regarding `SCCSCCS`, the outcome was inactive. With `CCOC(=O)CC(CC(=O)OCC)(OC(C)=O)C(=O)OCC` the entry was “inactive”; with `CCCCCCCCCCCCOC(C)=O`, “inactive”. On to `COC(=O)CCC(=O)O`, for which the outcome was inactive. With `CC(C)=CC(C)(C)C` the entry was “inactive”; with `NS(=O)(=O)c1ccc(Cl)c(S(N)(=O)=O)c1`, “inactive”.
